Assay results from PubChem BioAssay (NCATS).
Several values for one entry are separate records, joined by “and”; a condition that tells them apart may be missing. Equal entries are not always repeated. Activity calls are given as the source filed them.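 Rule for the calls: active = calcium activation more than 3 SD above the typical response in the agonist read; inactive = the rest.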

target: Thyrotropin-releasing hormone receptor (Homo sapiens) (UniProt P34981); assay: qHTS for Small Molecule Agonists and Allosteric Enhancers of Human TRH Receptor: Validation Screen for Agonists (AID 493127); settings: TRH receptor agonist cell assay; at 2 µM; stronger effect = higher value;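 note: intracellular calcium rise by fluo-8 fluorescence before TRH EC20 addition; 0% is about no effect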
From the text: NIH Chemical Genomics Center [NCGC]
NIH Molecular Libraries Probe Centers Network [MLPCN]
Assay Submitter (PI): Marvin Gershengorn
This project aims to identify small drug-like molecules that activate (agonists) the thyrotropin releasing hormone (TRH) receptor (TRHR) or enhance its TRH-stimulated activity (allosteric enhancers). TRHR, a drug-accessible cell surface receptor expressed in specific brain regions, and its ligand TRH have been implicated in several central nervous system disorders, including depression and anxiety. Small molecule TRHR agonists or allosteric enhancers that are metabolically stable and able to cross the blood-brain barrier might serve as probes to elucidate the roles of brain TRH receptors in animal models, and might be valuable as lead compounds for the development of drugs to treat patients with central nervous system disorders.
Upon TRHR-Gq activation in TRHR cells, intracellular calcium is released from stores in the endoplasmic reticulum. […] This validation screen measures compound-induced activation of calcium release.
For the HTS assay freshly prepared cells are plated at a density of 2000/well in 3 ul of complete DMEM medium containing 10% serum in 1536-well plates and cultured over night at 37 C in a humidified incubator with 5% CO2. The next day, 2 ul of a no wash calcium dye (ABD Bioquest) was added to the cells and plates were incubated at room temperature for 1 hour. For the assay, assay plates were loaded into the FDSS kinetic plate reader. A 10 cycle (1 second/cycle) baseline measurement is taken and then the FDSS online 1536 pintool delivers 23 nl of compound library (as well as TRH controls) to the plate. The plate is measured for kinetically at 1 cycle/sec for 180 seconds and is considered to be the agonist portion of the assay (eg, compounds which activate a positive calcium response during this portion are flagged as potential agonists). Following the 180 second read, 1 ul of either an EC20 (positive modulation assay) is delivered by an onboard pipette head. Measurements are taken kinetically for an additional 180 seconds.
TRHR FDSS Screening Protocol
1. Reagent, 3 uL 2000 cells/well 1536 TC treated Black plate in media containing 10% FCS
2. Time, 18 hours, 33.5C 5% CO2 (cells grown at 37C)
3. Reagent, 2 uL ABD fluo-8 Ca dye
4. Time, 30 min-1.5hrs hours, Room temp (6 plates/batch)
5. Detector, EX 480/EM 530C, FDSS 10 cycles baseline (1sec/cycle)
6. Compound, 23 nL of stock solution from library
7. Detector, EX 480/EM 530C, FDSS 230 cycles (1sec/cycle) Agonist mode
8. Compound, 1 ul EC20 of TRH made up in HEPES HBSS, 10 nM final
9. Detector, EX 480/EM 530C, FDSS 100 cycles (1sec/cycle) Potentiator mode

Chain of Thyrotropin-releasing hormone receptor (Homo sapiens) (P34981 whole entry, looked up): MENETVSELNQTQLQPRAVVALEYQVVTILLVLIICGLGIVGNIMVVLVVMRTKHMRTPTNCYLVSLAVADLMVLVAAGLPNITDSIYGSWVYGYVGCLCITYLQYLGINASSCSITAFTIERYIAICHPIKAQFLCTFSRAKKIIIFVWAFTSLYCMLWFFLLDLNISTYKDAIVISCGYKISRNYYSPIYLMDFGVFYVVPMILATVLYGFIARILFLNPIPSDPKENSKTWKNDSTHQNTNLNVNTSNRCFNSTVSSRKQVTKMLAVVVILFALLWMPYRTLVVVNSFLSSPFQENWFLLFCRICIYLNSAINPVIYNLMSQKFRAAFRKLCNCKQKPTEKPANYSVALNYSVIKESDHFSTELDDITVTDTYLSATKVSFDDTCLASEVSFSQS

Structure (SMILES)	activation
C[C@]12CC[C@@H]3c4ccc(O)cc4CC[C@H]3[C@@H]1CCC2=O	0.812% (inactive)
CN(C)CC[C@@H](c1ccc(Cl)cc1)c1ccccn1	1.56% (inactive)
COc1ccc(Cl)cc1C(=O)NCCc1ccc(S(=O)(=O)NC(=O)NC2CCCCC2)cc1	1% (inactive)
COC(=O)C1=C(C)NC(C)=C(C(=O)OC)C1c1ccccc1[N+](=O)[O-]	0.938% (inactive)
C=Cc1c(C)c2cc3[nH]c(cc4nc(cc5nc(cc1[nH]2)C(C)=C5CCC(=O)O)C(CCC(=O)O)=C4C)c(C)c3C=C	0.125% (inactive)
CN(C)CCCN1c2ccccc2Sc2ccc(Cl)cc21	11.5% (inactive)
CCCCCCCCCCCCCCCC(=O)NCCO	1.06% (inactive)
NC(N)=NCCC[C@H](N)C(=O)O	-0.438% (inactive)
NC1CCN(c2cccc(Cl)n2)CC1	1.06% (inactive)
CN1CCN(C2Cc3ccccc3Sc3ccc(Cl)cc32)CC1 (centres undefined)	0.75% (inactive)
CC(C)(C)c1onc(OCP(=O)(O)O)c1CC(N)C(=O)O (centres undefined)	1% (inactive)
CCCn1cnc2c1c(=O)n(CCCCC(C)=O)c(=O)n2C	1.25% (inactive)
CN(C)CCC=C1c2ccccc2CCc2ccccc21	1.31% (inactive)
CN(C)CCCN1c2ccccc2CCc2ccccc21	2.19% (inactive)
NC(=O)c1ncn([C@@H]2O[C@H](CO)[C@@H](O)[C@H]2O)n1	0.875% (inactive)
Cc1cc(N)c2ccccc2[n+]1CCCCCCCCCC[n+]1c(C)cc(N)c2ccccc21	0.812% (inactive)
CC(C(O)c1ccc(O)cc1)N1CCC(Cc2ccccc2)CC1 (centres undefined)	5.75% (inactive)
CC(CN1c2ccccc2Sc2ccccc21)N(C)C (centres undefined)	3.12% (inactive)
CNCCC(Oc1ccc(C(F)(F)F)cc1)c1ccccc1 (centres undefined)	22.8% (inactive)
CC1=C(/C=C/C(C)=C/C=C/C(C)=C/C(=O)O)C(C)(C)CCC1	0.375% (inactive)

Structure (SMILES)	activation
CNC(=O)Oc1ccc2c(c1)[C@]1(C)CCN(C)[C@@H]1N2C	1% (inactive)
CCN(CC)CCOC(=O)C1(C2CCCCC2)CCCCC1	-6.69% (inactive)
CNCC(O)c1ccc(O)c(O)c1 (centres undefined)	0.938% (inactive)
OCCN1CCN(CCCN2c3ccccc3Sc3ccc(Cl)cc32)CC1	0.75% (inactive)
OCc1cc(C(O)CNCCCCCCOCCCCc2ccccc2)ccc1O (centres undefined)	-0.25% (inactive)
CCN(CC)CCCC(C)Nc1c2ccc(Cl)cc2nc2ccc(OC)cc12 (centres undefined)	-2.88% (inactive)
CC(C)C(=O)c1c(C(C)C)nn2ccccc12	-4.94% (inactive)
CC(=O)OCC(=O)[C@@]1(O)CC[C@H]2[C@@H]3CCC4=CC(=O)CC[C@]4(C)[C@H]3C(=O)C[C@@]21C	1.06% (inactive)
C#CCN(C)Cc1ccccc1	0.562% (inactive)
CC1=C(CC(=O)O)c2cc(F)ccc2/C1=C\c1ccc(S(C)(=O)=O)cc1	0% (inactive)
CC(CN(C)C)CN1c2ccccc2CCc2ccccc21 (centres undefined)	6.88% (inactive)
CC(C)NC[C@H](O)c1ccc(O)c(O)c1	-0.125% (inactive) and 0.875% (inactive)
CCN(CC)CCNC(=O)c1cc(Cl)c(N)cc1OC	1.31% (inactive)
CC(C)(C(=O)O)c1ccc(C(O)CCCN2CCC(C(O)(c3ccccc3)c3ccccc3)CC2)cc1 (centres undefined)	-0.125% (inactive)
Nc1cc(=O)[nH]c(N)n1	1.31% (inactive)
C[C@H]1O[C@@H](n2cc(F)c(=O)[nH]c2=O)[C@H](O)[C@@H]1O	0.688% (inactive)
CSc1ccc2c(c1)C(N1CCN(C)CC1)Cc1ccccc1S2 (centres undefined)	5.38% (inactive)
CNCCCC1c2ccccc2C=Cc2ccccc21	7.31% (inactive)
N=c1c[n+](N2CCOCC2)[n-]o1	0.5% (inactive)
